# Source: PubChem
# Glioma ERSR ind – qHTS for Inducers of the Endoplasmic Reticulum Stress Response (ERSR) in Human Glioma: qHTS; U87-MG GRP78 promoter luciferase reporter, 16 h; AID 602332, 2012; Potency, µM, for the others: at the top dose activation, actives largely listed as activators; 0.02% of 420,000 active; also: potency is read from the fitted curve at half-maximal effect; series mostly up to about 76 µM; % of control where 0% means no effect; nearly all actives have a fitted effect of over 35% in size
#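 ERSR induction read as luciferase luminescence (Bright-Glo, 10 min at room temperature) in stably transfected human U87-MG glioma cells exposed to compounds for 16 h, using GRP78 as sensor.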
# A549 viability – Nrf2 qHTS screen for inhibitors: counterscreen for cytotoxicity; 0.16% of 390,000 active; A549 ARE-Fluc cells, CellTiter-Fluor viability, 18-24 h; Potency, µM (titrated, usually from 46 µM), without a hit: top-dose activity change, negative = cytotoxicity, most hits filed as inhibitors; AID 504648, 2011; also: potency is read from the fitted curve at half-maximal effect; % is scaled to controls: 0 for no effect and ±100 for the full control effect
#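 Cytotoxicity counterscreen: CellTiter-Fluor fluorescence was measured in A549 ARE_Fluc cells after 18-24 h of compound exposure in a concentration series. The subsequent BugLite luminescent read reports ARE-luciferase activity.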
# Nrf2 inh – Nrf2 qHTS screen for inhibitors; A549 ARE-Fluc reporter, luciferase luminescence, 18-24 h; Potency, µM (series often up to 46 µM), for the others: at the top dose activity change, negative = inhibition, actives largely listed as inhibitors; 2.1% of 360,000 active; also: potency is read from the fitted curve at half-maximal effect; % is scaled to controls: 0 for no effect and ±100 for the full control effect; nearly all actives have a fitted effect of over 60% in size
#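 Nrf2 function is reported as luminescence of an ARE-controlled luciferase in A549 cells. Compounds were tested at several concentrations, and a CellTiter-Fluor read on the same wells flagged cytotoxicity.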
# Nrf2 ARE act – qHTS of Nrf2 Activators; AREc32 ARE-luciferase reporter (MCF7-derived line), luminescence, 24 h; Potency, µM (doses to about 46.1 µM), for inactives: at the top dose activation, hits mostly activators; 0.31% of 410,000 active; AID 624171, 2012; also: potency is read from the fitted curve at half-maximal effect; % of control where 0% means no effect; nearly all actives have a fitted effect of over 65% in size
#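 Each well held 1000 AREc32 cells, which were incubated with compound for 24 hr at 37 deg C after overnight attachment, and ARE reporter activity was quantified by firefly luciferase luminescence.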
# miR-21 reporter – qHTS Assay for Modulators of miRNAs and/orActivators of miR-21 | 340,000 tested, under 10 active | HeLa miR-21 FLuc reporter, luciferase, 48 h | Potency, µM (top dose mostly 38.3 µM), for inactives: top-dose activity change, positive = activation, usual class: activators;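 also: % of control where 0% means no effect; miR-21 action dims this reporter so a rising signal means less miR-21 action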
#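 Compounds were titrated across several concentrations (up to approximately 40 uM) and incubated 48 hours with HeLa miR-21-FLuc reporter cells (miR-21 target sequence downstream of FLuc, endogenous miR-21). Readout was firefly luciferase luminescence after lytic detection reagent.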
# TSG101-PTAP inh – qHTS Assay for Iinhibitors of HIV-1 Budding by Blocking the Interaction of PTAP/TSG101 | Tumor susceptibility gene 101 protein (Homo sapiens), Q99816 | Fluorescence polarization, FITC-PTAP peptide / Tsg101 binding | Potency, µM (series often up to 115 µM), for inactives: at the top dose activity change, negative = inhibition, most hits filed as inhibitors | 340,000 tested, under 10 active; active = well fitted inhibition curve with a large enough effect in the main read-out, with a control signal flat, not every such curve was filed as active; inconclusive = small, poorly fitted or top-dose-only effect, or effect the other way, or a change in a side signal; inactive = no such curve, though single readings can be large or run the other way; also: potency is read from the fitted curve at half-maximal effect; % of control where 0% means no effect
# Target sequence (Q99816 whole entry, looked up): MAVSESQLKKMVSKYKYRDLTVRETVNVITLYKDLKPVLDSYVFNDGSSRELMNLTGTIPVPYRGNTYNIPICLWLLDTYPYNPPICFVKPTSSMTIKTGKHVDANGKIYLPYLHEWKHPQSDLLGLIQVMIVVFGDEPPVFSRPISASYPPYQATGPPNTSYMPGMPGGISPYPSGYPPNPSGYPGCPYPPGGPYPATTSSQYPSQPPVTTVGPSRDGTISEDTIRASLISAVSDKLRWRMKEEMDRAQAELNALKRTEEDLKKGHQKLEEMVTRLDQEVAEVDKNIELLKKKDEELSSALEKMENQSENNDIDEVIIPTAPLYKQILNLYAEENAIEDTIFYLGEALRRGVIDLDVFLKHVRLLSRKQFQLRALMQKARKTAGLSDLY
#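 Tsg101 binding domain (10 uM final) was mixed with compound and a FITC-labeled PTAP peptide (50 nM final) in HEPES pH 7.5 buffer with NaCl, Tween 20, EDTA and TCEP; fluorescence polarization was read after 20 min at r.t.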
# Numbers without * were called inactive; ? = inconclusive; . = not tested or not shown; ! = a repeat was not active; [ ] = dose if it differs, or a comment. A selection: hits, their analogues and other compounds. The true share with any hit is near 2.1%. Unless noted, calls follow the shape of the dose curve; as a rule, active = well fitted curve in the direction sought with a large enough effect; inconclusive = small, poorly fitted or top-dose-only effect, or another doubt; inactive = no such curve, though single readings can be large; an effect the other way counts as inactive or inconclusive.
SMILES,Glioma ERSR ind,A549 viability,Nrf2 inh,Nrf2 ARE act,miR-21 reporter,TSG101-PTAP inh
O=C(c1ccc(Cl)s1)N1CCN(c2nc3ccccc3s2)CC1,-2.7%,-14.4%,7.31µM*,1.2%,-6.4%,-3.2%
Oc1ccccc1N=Cc1sc2ccccc2c1Cl,0.3%,0.2%,8.9%,11.2µM*,-3.2%,-3.5%
CC(C)(C)c1ccc(C(=O)NCc2cccnc2)cc1,5.8%,-3.9%,0.7%,0.3%,-36.9%,-4.1%
Cc1cccc(NC(=S)N/N=C/c2ccc([N+](=O)[O-])s2)c1,-6.8%,?,11.2µM*,-0.7%,21.2%,-5.4%
O=C1CC(C(=O)N2CCOc3ccc(CN4CCC(Oc5cccnc5)CC4)cc3C2)c2ccccc21 (configuration not stated),0.1%,.,.,.,.,.
COC(=O)/C(=C/c1cccnc1)NC(=O)c1ccccc1,-5.2%,-1.6%,-15.1%,4.6%,2.3%,-0.9%
CC(C)(C)c1ccc(OCCn2c(CCNC(=O)C3CCCCC3)nc3ccccc32)cc1,-8.6%,-29.1%,18.4µM*,.,.,.
Cn1nccc1C(=O)NCC1CCC2(CCN(Cc3ccc(-c4ccc(Cl)cc4)o3)CC2)O1 (configuration not stated),-0.4%,.,.,.,.,.
COc1ccc2[nH]cc(C(=O)CNc3nccs3)c2c1,-4.8%,.,.,.,.,.
Cc1ncc2c(c1CNC(=O)CN1CCCC1)CCN(C(=O)c1ccc(F)cc1F)C2,-5.8%,.,.,.,.,.
C=CCOc1ccc(CNc2ccc(NC(=O)CCC)cc2)cc1OCC,-5.2%,-9.9%,-14.5%,0.2%,-15.2%,0.7%
Cc1ccc(OCC(O)Cn2c3ccccc3c3ccccc32)cc1 (configuration not stated),-1.4%,-28.4%,?,2.1%,13.8%,-4.2%
O=C(Nc1nnc(-c2ccc(F)cc2)o1)c1ccc(S(=O)(=O)N2CCOCC2)cc1,-8.3%,-18.9%,9.2µM*,1.7%,3.0%,-5.6%
COC(=O)C(=Cc1ccc(-c2ccsc2C(=O)OC)o1)C(=O)OC,6.0%,?,1.4%,12.6µM*,-20.3%,0.1%
O=C(Nc1ccc(C(=O)O)cc1)Nc1ccc([N+](=O)[O-])cc1,1.0%,-10.7%,11.9%,-0.3%,-0.3%,-2.2%
O=[S+]([O-])(c1ccc2c(c1)OCCO2)N1CCN([S+](=O)([O-])c2ccccc2Br)CC1,.,1.4%,4.5%,.,.,.
CN1N/C(=C\c2ccccc2)N=C2C(=O)N(C)C(=O)N=C21,-10.7%,5.8µM*,?,.,.,.
Cc1ncc(C[n+]2csc(CCO)c2C)c(N)n1,-2.0%,?,14.6µM*!,0.1%,-18.2%,2.1%
Cn1cc([N+](=O)[O-])c(C(=O)Nc2ccc(-c3nc4ccccc4o3)cc2)n1,-2.0%,0.0%,0.0%,5.01µM*,-68.1%,-7.8%
Cc1cc(NC(=O)CSc2nc3cc(Cl)ccc3o2)no1,-1.2%,-0.7%,9.4%,-0.3%,-5.8%,0.4%
Cc1ccc(NC(=O)COC(=O)c2c(-c3ccccc3)noc2C)cc1,-4.3%,-5.5%,?,2.9%,.,0.8%
O=C(COC(=O)c1ccc2[nH]c3c(c2c1)CCCC3)Nc1ccccc1Cl,-2.4%,-2.0%,?,-0.5%,0.7%,1.4%
CC(Oc1ccc(F)cc1)C(=O)Nc1cc(S(=O)(=O)N2CCOCC2)ccc1N1CCCCC1 (configuration not stated),-4.5%,?,20.6µM*,2.4%,.,-0.8%
Cc1cccc(C)c1OCC(=O)N/N=C/C=C/c1ccco1,8.4%,-5.2%,3.0%,1.58µM*,11.7%,3.1%
COCC(=O)Nc1cc(C(=O)N2CCSCC2)cc2nc(-c3ccccc3)n(C)c12,-5.8%,.,.,.,.,.
SMILES,Glioma ERSR ind,A549 viability,Nrf2 inh,Nrf2 ARE act,miR-21 reporter,TSG101-PTAP inh
CCN1C(=NCc2cccc(C(F)(F)F)c2)N[C@@H](c2cccc(C(F)(F)F)c2)C(C(=O)OC)=C1C,-11.7%,.,.,.,.,.
O=C1c2ccccc2C(=O)c2[nH]c(=O)[nH]c21,-14.6%,14.6µM*,20.6µM*,-1.9%,?,-8.3%
Cc1cccc(C)c1OCc1cc(C(=O)N(Cc2c(C)nn(C)c2C)C2CC2)no1,-2.1%,-8.0%,23.1µM*,-0.9%,13.7%,-0.9%
Cc1cc(CNC(=O)c2cnn(-c3ncc4c(n3)-c3ccccc3CC4)c2C2CC2)on1,9.4%,.,.,.,.,.
N#C/C(=C\c1cccc([N+](=O)[O-])c1)c1ccccn1,8.1%,-0.1%,-13.2%,3.55µM*,-15.5%,-9.3%
CC1CCN(c2ccc(C(=O)Nc3ccc4c(c3)OCO4)cc2[N+](=O)[O-])CC1,4.6%,-8.3%,9.2µM*,1.5%,8.2%,-1.8%
COC(=O)/C(=C\c1cccnc1)NC(=O)c1ccc(OCc2ccccc2)cc1,-3.8%,-2.4%,16.4µM*,0.4%,5.3%,-3.0%
COc1cc(CN2C(=O)CC[C@@H]3CN(Cc4ccccn4)CC[C@@H]32)cc(OC)c1OC,-3.6%,.,.,.,.,.
Cc1c(Cl)cccc1NC(=O)COC(=O)c1c2c(nc3ccccc13)CCN(Cc1ccccc1)C2,-4.0%,?,20.6µM*,-0.4%,-1.3%,0.5%
O=C(N/N=C/c1cccc(Oc2ccccc2)c1)c1cccc(Br)c1,-0.2%,0.0%[1.84 µM],18.4µM*,2.9%,-8.4%,-5.4%
O=[N+]([O-])c1cccc(-c2cnc3ccccc3n2)c1,2.7%,5.9%,?,6.31µM*,-1.4%,-3.4%
Cc1c(C(=O)N2CCOc3ccccc3C2)sc2ncnc(NCCCN3CCOCC3)c12,-3.3%,.,.,.,.,.
CCC1(C2CCN(C(=O)c3ccc4ccccc4c3)CC2)NC(=O)N(CCc2scnc2C)C1=O (configuration not stated),3.8%,.,.,.,.,.
O=C1CC[C@@H](CN(Cc2cccnc2)C2CCN(c3ccc(NC(=O)c4cnccn4)cc3)CC2)N1,0.8%,.,.,.,.,.
Cn1cccc1/C=C1\SC(=Nc2ccccc2)NC1=O,4.6%,?,19.0%,17.0%,-23.1%,0.6%
O=c1cc(N2CCNCC2)nc2sc(-c3ccncc3)nn12,.,-2.0%,16.3%,.,.,.
COc1cc2c(cc1NC(=O)c1ccc(C)c([N+](=O)[O-])c1)oc1ccccc12,-1.2%,4.0%,-3.5%,4.3%,-7.3%,-0.8%
Cc1cccc2c(C(O)c3cn(C)c4ccccc34)c[nH]c12 (configuration not stated),2.5%,.,.,.,.,.
CC(C)(C)CN1CCN(Cc2nc(-c3ccc(F)cc3)cs2)CC1CCO (configuration not stated),-3.0%,-10.3%,20.6µM*,0.4%,23.6%,1.6%
COc1ccccc1CN1CCOc2ccc(CN3CCC(Oc4cccnc4)CC3)cc2C1,-2.4%,.,.,.,.,.
Cc1cc(NC(=O)c2sc(Nc3cccc(C(F)(F)F)c3)nc2N)no1,-6.4%,?,16.4µM*,2.7%,6.5%,-1.4%
